Measurements as given in the OligoGym collection.

Molecular target: TUBA8
Experiment: pooled miR-30 sensor sort-seq; sequence = guide strand
Details: shRNA
Further: reference of the scale not given here.

Question: TTTCTTGCCATAATCCAGGGAG was tested. Which sensor-assay potency score (higher = more potent) did it give?
Answer: -0.376

Question: Which sensor-assay potency score (higher = more potent) does the source give for TTGATCTTGCTAGCTTGAGCAT here?
Answer: -0.893

Question: Which sensor-assay potency score (higher = more potent) does the source give for TTTCTTCTTCAAACGAATCAGT here?
Answer: -0.469

Question: TCGAACTTGTGGTCGAGGCGGG was tested. Which sensor-assay potency score (higher = more potent) did it give?
Answer: -0.697

Question: For TGATCTTGCTAGCTTGAGCATC, which sensor-assay potency score (higher = more potent) is on record?
Answer: -1.14

Question: ATTGAGGACACAATCTGACTGA was tested. Which sensor-assay potency score (higher = more potent) did it give?
Answer: 0.101

Question: TACATGAGGTCGAACTTGTGGT was tested. Which sensor-assay potency score (higher = more potent) did it give?
Answer: -0.814

Question: How did the sensor-assay potency score (higher = more potent) turn out when TCGCACTTCACCATCTGGCTGT was run?
Answer: -0.0578

Question: With TTGAGGTTGGTATAGGTAGGGC as the sequence, how does the sensor-assay potency score (higher = more potent) read?
Answer: -0.964

Question: Which sensor-assay potency score (higher = more potent) does the source give for TTGAGGACACAATCTGACTGAT here?
Answer: -0.409

Question: Which sensor-assay potency score (higher = more potent) does the source give for AATAGCGACATTCACATCCTTG here?
Answer: -0.744

Question: TCATCATCGTTGATCTTGCTAG was tested. Which sensor-assay potency score (higher = more potent) did it give?
Answer: -0.473

Molecular target: TUBAL3
Experiment: as above
Details: shRNA

Question: For TTCTCTGAGGTACCAGTGCAGA, which sensor-assay potency score (higher = more potent) is on record?
Answer: -1.43

Question: How did the sensor-assay potency score (higher = more potent) turn out when ATTGTTGGCAGCATCCTCCTTT was run?
Answer: 0.0651

Question: Which sensor-assay potency score (higher = more potent) does the source give for TAACTTGACATTCATTTGCACC here?
Answer: -1.19
